# Test results as given in PubChem BioAssay (NCI).
# About 79,000 compounds went through this panel and 15% of them were active in at least one assay; those are over-represented in the sample as a whole. Values without a mark were called inactive. Active and inactive are the calls of the source. No stated cut-off is given here; in the data, active means growth inhibition above about 70%; inactive means the rest.
# Assay: NCI Yeast Anticancer Drug Screen. Data for the mlh1 strain (AID 171);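 further: 0% = growth of vehicle-treated control cultures of the same strain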
# Details: S. cerevisiae mlh1 strain growth inhibition, stronger effect = higher value
# Experimental: Growth inhibition of yeast strains with defined genetic alterations is measured as a screen for potential anti-cancer activity. Selected strains with alterations in DNA damage repair or cell cycle control were exposed to compounds and growth inhibition was measured relative to vehicle treated controls. The strain used in this assay is mlh1
Compound,growth inhibition (at 1.2 µM) [%],growth inhibition (at 3.7 µM) [%],growth inhibition (at 11.0 µM),growth inhibition (at 33.0 µM),growth inhibition (at 100.0 µM)
O=C(O)c1cc2c(cc1S(=O)(=O)O)C1C(C3C2C2(Cl)C(Cl)=C(Cl)C3(Cl)C2(Cl)Cl)C2(Cl)C(Cl)=C(Cl)C1(Cl)C2(Cl)Cl (stereo not given),-2,-2,11%,95% (active),97% (active)
c1cc(-c2sc(-c3ccncc3)c(-c3ccncc3)c2-c2ccncc2)ccn1,7,4,7%,16%,92% (active)
Cc1ccc(NC(Nc2ccc(C)cc2C)=C(C(Cl)=C(Cl)Cl)[N+](=O)[O-])c(C)c1,1,5,35%,99% (active),94% (active)
CCN(CC)CC(=O)c1ccc2cc(Cl)c3ccccc3c2c1,12,23,99% (active),99% (active),98% (active)
COC(=O)c1ccccc1N=NNc1cccc(SC)c1,2,4,17%,94% (active),88% (active)
N#CSCC1COc2ccccc2O1 (stereo not given),-51,-37,-27%,77% (active),97% (active)
O=C1Nc2ccc(Br)cc2C1=Nc1ccc(Cl)cc1,-16,-24,-3%,8%,46%
O=S(=O)(NNc1ccccc1)c1ccccc1,-5,-3,-2%,14%,74% (active)
